Measured values as given in PubChem BioAssay AID652017 (The Scripps Research Institute Molecular Screening Center, 2013).
Screen size: about 370,000 compounds; about 3,800 (1%) were called active. Rule as the data show it: active = activation above about 7.8%; inactive = the rest. What follows is part of a selection rich in actives, with near analogues and random picks from the rest.

Test: SMARCA2 (BRM) function activators, primary screen, cell-based, luminescence, high throughput (AID 652017);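 also: 0% = vehicle wells and 100% = reference activator wells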
Settings: MG213 cells, MMTV-luciferase reporter, dexamethasone, overnight; at 9.1 µM; hits give high values

Compound	activation
Cc1ccccc1CCC[C@@H](CC1CCCCC1)CN(C)C(=O)Oc1ccccc1	0.55% (inactive)
COc1ccc2c(c1)NP(=S)(c1ccccc1)N2 (stereo not given)	0.4% (inactive)
O=C(N/N=C/c1c(O)n(C2CC2)c(=S)[nH]c1=O)c1ccccc1Cl	1.16% (inactive)
O=C(N/N=C/c1c(O)n(Cc2ccccc2)c(=O)[nH]c1=O)c1ccccc1	8.1% (active)
COP(=O)(Sc1ccccc1)C(Cc1ccccc1)NC(=O)OCc1ccccc1 (stereo not given)	0.4% (inactive)
NCC(O)c1ccc(O)cc1 (stereo not given)	-0.14% (inactive)
Cc1cc(C)c2c(c1)NP(=S)(c1ccccc1)N2 (stereo not given)	9.88% (active)
O=C(N/N=C/c1c(O)n(C2CC2)c(=S)[nH]c1=O)c1ccccc1	5.22% (inactive)
O=C1CC(=O)N(Cc2ccccc2)C(=O)N1CCCCCCN1C(=O)CC(=O)N(Cc2ccccc2)C1=O	1.8% (inactive)
COc1cccc(C(=O)N2C[C@H]3C[C@@H](C2)c2cccc(=O)n2C3)c1	0.48% (inactive)
